Molecules are shown by their SMILES. Records with an inconclusive call do not appear. Calls of active or inactive are those of the source. Unless noted, calls follow the shape of the dose curve; as a rule, active = well fitted curve in the direction sought with a large enough effect; inconclusive = small, poorly fitted or top-dose-only effect, or another doubt; inactive = no such curve, though single readings can be large; an effect the other way counts as inactive or inconclusive.

The nature of the first assay: qHTS Assay for Identifying Gametocytocidal Compounds (AID 743244). Also: potency is read from the fitted curve at half-maximal effect.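 As to max response: % is scaled to controls: 0 for no effect and ±100 for the full control effect; actives lower the fluorescent signal which means gametocytes are killed.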 Particulars: P. falciparum 3D7 stage III-V gametocytes, alamarBlue, 72 h; max response: stronger effect = lower value. The essentials: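 Fluorescence at Ex 525/Em 598 nm, recorded 24 h after alamarBlue addition, reports residual metabolic activity of 3D7 gametocytes (stages III–V) following 72 h compound exposure at 37 °C, 5% CO2.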
(In qHTS, concentration-response curves come from the screen itself.)
For the compound `Cc1c(-c2ccccc2)oc2c(C(=O)OCCN3CCCCC3)cccc2c1=O`, the max response was 3.61% (inactive).

With `NC1CCN(c2nc3c(cc2F)c(=O)c(C(=O)O)cn3-c2ccc(F)cc2F)C1` (centres undefined), the max response is -5.91% (inactive).

With `O=C(CCN1CCN2CCCC2C1)N1c2ccccc2Sc2ccc(Cl)cc21` (centres undefined), the Potency was 22.4 µM (active).

Consider `C=CCN1CCc2nc(N)sc2CC1`, for which the max response was 14.4% (inactive).

As to `CC(=O)NO`, the max response is 6.13% (inactive).

For `O[C@@H](c1cc(C(F)(F)F)nc2c(C(F)(F)F)cccc12)[C@H]1CCCCN1`, the Potency is 1.05 µM (active).

On to `COc1cc(C(=S)N2CCOCC2)ccc1O`, for which the max response is 19.6% (inactive).

Regarding `CC(C)[N+](C)(C)CC(O)COc1cccc2ccccc12` (centres undefined), the max response was -10.5% (inactive).

For `CCC(Cc1c(I)cc(I)c(N)c1I)C(=O)O` (centres undefined), the max response was 3.24% (inactive).

`COc1ccc(CCN(C)CCCN2CCc3cc(OC)c(OC)cc3CC2=O)cc1OC`: the max response was -9.4% (inactive).

On to `NS(=O)(=O)Cc1noc2ccccc12`, for which the max response was -3.32% (inactive).

For `CC(C)(C)NC[C@H](O)COc1cccc2c1CCCC2=O`, the max response was -0.406% (inactive).

For the compound `CCO[C@@H]1O[C@H](C(COCc2ccccc2)OCc2ccccc2)[C@H](OCc2ccccc2)[C@H]1O` (some centres undefined), the max response was -9.56% (inactive).

Turning to `Cc1ccccc1OCC(O)CO` (centres undefined), the max response was -6.04% (inactive).

Turning to `COc1cc(NS(=O)(=O)c2ccc(N)cc2)ncn1`, the max response was -7.94% (inactive).

As to `O=C(Nc1ccccc1)OCC(CN1CCCCC1)OC(=O)Nc1ccccc1` (centres undefined), the max response is 3.58% (inactive).

Regarding `NCc1ccccc1Sc1ccccc1CO`, the max response was -6.07% (inactive).

With `CC(=O)OCC1=C(C(=O)O)N2C(=O)[C@@H](NC(=O)CSc3ccncc3)[C@H]2SC1`, the max response is -9.74% (inactive).

Turning to `CCN[C@@H]1C[C@H](N)[C@@H](OC2OC(CN)=CCC2N)[C@H](O)[C@H]1O[C@H]1OC[C@](C)(O)[C@H](NC)[C@H]1O` (some centres undefined), the max response is 13.5% (inactive).

In the case of `CC[C@]12CCCN3CCc4c(n(c5ccccc45)C(=O)C1)[C@@H]32`, the max response was 3.35% (inactive).

Regarding `O=C1C(CCS(=O)c2ccccc2)C(=O)N(c2ccccc2)N1c1ccccc1` (centres undefined), the Potency is 0.0089 µM (active).

On to `CCc1oc2ccccc2c1C(=O)c1cc(I)c(O)c(I)c1`, for which the max response was 0.665% (inactive).

As to `C[C@]12CCC(=O)C=C1C=C[C@@H]1[C@@H]2CC[C@@]2(C)[C@H]1CC[C@@]21CCC(=O)O1`, the max response is 1.8% (inactive).

On to `Nc1ccc(S(=O)(=O)NCc2ccccc2)cc1`, for which the max response was -10.6% (inactive).

Regarding `CC(CNC1CCCCC1)OC(=O)c1ccccc1` (centres undefined), the max response was 10.4% (inactive).

For the compound `Cc1cc(C)cc(OCC2CNC(=O)O2)c1` (centres undefined), the max response is -6.82% (inactive).

For the compound `CNCCCCOc1ccccc1Cc1ccccc1`, the Potency is 18.7 µM (active).

As for `CC1=C(C(=O)O)N2C(=O)[C@@H](NC(=O)[C@H](N)c3ccccc3)[C@H]2SC1`, the max response was 2.91% (inactive).

Turning to `CCNC(=O)/C=C/c1cccc(Br)c1`, the max response was 3.79% (inactive).

In the case of `Nc1ccc(S(=O)(=O)Nc2cnc3ccccc3n2)cc1`, the max response is -6.45% (inactive).

As to `CCOC(=O)[C@@](C)(N)Cc1ccc(O)c(O)c1`, the max response was 1.03% (inactive).

For the compound `Cc1c[nH]c2ccccc12`, the max response was 0.215% (inactive).

On to `CC(=O)Oc1ccc(C)cc1`, for which the max response is -2.81% (inactive).

For `Cc1cn([C@H]2C[C@H](F)[C@@H](CO)O2)c(=O)[nH]c1=O`, the max response was -5.75% (inactive).

The next assay is described as follows: qHTS profiling for inhibitors of Plasmodium falciparum (3D7) proliferation (AID 743322; call rule not given here;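 also: infected erythrocytes exposed to compound for 72 h before lysis; 100% = DMSO vehicle wells and 0% = 0.29 µM artemisinin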). The following applies: P. falciparum 3D7 proliferation; at 28.7 µM (top of the series) unless noted. The essentials:
(§1)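 Parasite DNA was quantified by SYBR Green I fluorescence (ex 485, em 535 nm) after overnight lysis in saponin/Triton buffer at room temperature. Cultures at 0.3% parasitemia and 2.5% hematocrit were first exposed to compound for 72 h at 37 C; signals were normalised to artemisinin (0.29 uM) and vehicle wells.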
With `O=C1C(=O)c2ccccc2C(O)=C1C1CCC(c2ccc(Cl)cc2)CC1` (centres undefined), the remaining parasite growth % (stronger effect = lower value) came out at 9.76e-05%.

For `C[N+]1(C)CCC(=C(c2ccccc2)c2ccccc2)CC1`, the remaining parasite growth % (stronger effect = lower value) was determined as 4.05% [at 18.4 µM].

Turning to `CC(CNC1CCCCC1)OC(=O)c1ccccc1` (centres undefined), the remaining parasite growth % (stronger effect = lower value) is 106% [at 9.63 µM].

Turning to `CNCCCCOc1ccccc1Cc1ccccc1`, the remaining parasite growth % (stronger effect = lower value) was found to be 65.9%.

A further assay can be described thus: qHTS profiling for inhibitors of Plasmodium falciparum (DD2) proliferation (AID 743323; call rule not given here). The following applies: lower = more inhibition; at 28.7 µM (top of the series) unless noted. The essentials:
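1536-well qHTS; infected RBCs 0.3% parasitemia/2.5% Hct final; cpd 72 h 37 C 5% CO2; lysis buffer + SYBR Green I, o/n RT dark; FI 485/535; norm. to 0.29 uM artemisinin and DMSO, plate-stack corrected.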
Regarding `O=C1C(=O)c2ccccc2C(O)=C1C1CCC(c2ccc(Cl)cc2)CC1` (centres undefined), the activity, percent of control turned out to be 3.7%.

In the case of `C[N+]1(C)CCC(=C(c2ccccc2)c2ccccc2)CC1`, the activity, percent of control came out at 22.2% [at 18.4 µM].

Compound `CC(CNC1CCCCC1)OC(=O)c1ccccc1` (centres undefined) displayed an activity, percent of control of 61.4% [at 9.63 µM].

In turn, `CNCCCCOc1ccccc1Cc1ccccc1` had an activity, percent of control of 31.1%.

Another assay in a line: qHTS profiling for inhibitors of Plasmodium falciparum (HB3) proliferation (AID 743324).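 Also: 100% = DMSO vehicle wells and 0% = artemisinin-treated control wells.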 The following applies: Plasmodium falciparum HB3 blood-stage proliferation; at 28.7 µM (top of the series) unless noted. The essentials:
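SYBR Green fluorescence (485 ex/535 em) of lysed cultures, incubated overnight at room temperature in the dark, quantifies parasite DNA. Infected erythrocytes at 0.3% parasitemia and 2.5% hematocrit were exposed 72 h; values normalized to DMSO and 0.29 uM artemisinin controls.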
As to `O=C1C(=O)c2ccccc2C(O)=C1C1CCC(c2ccc(Cl)cc2)CC1` (centres undefined), the remaining proliferation (% of control), lower = more inhibition came to 1.19%.

As for `CC(CNC1CCCCC1)OC(=O)c1ccccc1` (centres undefined), the remaining proliferation (% of control), lower = more inhibition turned out to be 111% [at 9.63 µM].

For `CNCCCCOc1ccccc1Cc1ccccc1`, the remaining proliferation (% of control), lower = more inhibition amounted to 42.9%.

The next assay in a line: qHTS profiling of the MIPE4 collection as inhibitors of Plasmodium falciparum (3D7) proliferation (AID 743344; call rule not given here;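 also: scaled between DMSO vehicle wells and 0.29 µM artemisinin as full inhibition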). Particulars: P. falciparum 3D7 in erythrocytes, SYBR Green DNA fluorescence, 72 h; at 28.5 µM (top of the series). The essentials: as §1
Compound `O=C1C(=O)c2ccccc2C(O)=C1C1CCC(c2ccc(Cl)cc2)CC1` (centres undefined) showed a parasite growth, % of DMSO control of 9.11%.

On to `NS(=O)(=O)Cc1noc2ccccc12`, for which the parasite growth, % of DMSO control came to 102%.

In the case of `CCOC(=O)Nc1ccc2c(c1)N(C(=O)CCN1CCOCC1)c1ccccc1S2`, the parasite growth, % of DMSO control stood at 47.5%.

Another assay in a line: qHTS profiling of the MIPE4 collection as inhibitors of Plasmodium falciparum (DD2) proliferation (AID 743345; call rule not given here). Particulars: P. falciparum Dd2 in erythrocytes, SYBR Green DNA, 72 h; at 28.5 µM (top of the series). From the text:
(§2) Plasmodium falciparum is a virulent malarial parasite that kills 1-2 million people worldwide each year. Transmitted by mosquitoes, the sporozoite form of the parasite enters the blood stream to infect hepatocytes, where they become merozoites that infect red blood cells (erythrocytes). Within erythrocytes, merozoites begin a […] cycle of growth and division, after which the parasite is released to infect new red blood cells. Gametocytes, which form within erythrocytes as well, circulate in the bloodstream and are ingested by the mosquito, thereby completing the life cycle. To profile malarial isolates for differential chemical responses and to identify inhibitors of malarial growth, an assay that measures P. falciparum growth and replication within erythrocytes was employed. This assay uses a DNA binding fluorescent dye (SYBR Green) to detect parasite DNA following cell lysis. Because mature erythrocytes lack DNA, only Plasmodium-derived DNA is detected.
(§3) The SYBR Green viability assay was adapted from a method described previously (Plouffe et al., 2008). For screening 3 ul culture medium was dispensed into 1536 well black clear bottom plates (Aurora Biotechnologies) using a Multidrop Combi (Thermo Fisher Scientific Inc.), 23 nL compounds in DMSO were added by a pin tool (Kalypsys), and 5 ul of erythrocytes infected with P. falciparum (0.3% parasitemia, 2.5% hematocrit final concentration) were added. The plates were incubated at 37 C in a humidified incubator in 5% CO2 for 72 h, and 2 ul lysis buffer (20 mM Tris HCl, 10 mM EDTA, 0.16% saponin, 1.6% triton X, 10X SYBR Green I supplied as 10,000X […] by Invitrogen) was added to each well. […] The following morning, fluorescence intensity at 485(14) nm excitation and 535(25) nm emission wavelengths was measured on an EnVision (Perkin Elmer) plate reader. Plate reads were normalized relative to the control inhibitor (0.29 uM artemisinin) and vehicle (DMSO) wells present on each plate and then corrected by an algorithm using vehicle-only control plates at the beginning and end of the compound plate stack.
As to `O=C1C(=O)c2ccccc2C(O)=C1C1CCC(c2ccc(Cl)cc2)CC1` (centres undefined), the parasite growth remaining, % of DMSO control (lower = more inhibition) was 9.71%.

Turning to `NS(=O)(=O)Cc1noc2ccccc12`, the parasite growth remaining, % of DMSO control (lower = more inhibition) stood at 99.5%.

The compound `CCOC(=O)Nc1ccc2c(c1)N(C(=O)CCN1CCOCC1)c1ccccc1S2` showed a parasite growth remaining, % of DMSO control (lower = more inhibition) of 85.2%.

The nature of the next assay: qHTS profiling of the MIPE4 collection as inhibitors of Plasmodium falciparum (DD2) proliferation (Rep 2) (AID 743346; call rule not given here). The following applies: P. falciparum Dd2 in erythrocytes, SYBR Green DNA, 72 h; at 28.5 µM (top of the series).
Excerpt: as §2, §3
Turning to `O=C1C(=O)c2ccccc2C(O)=C1C1CCC(c2ccc(Cl)cc2)CC1` (centres undefined), the parasite growth, % of control (lower = inhibition) came to 18.4%.

Take `NS(=O)(=O)Cc1noc2ccccc12`: the parasite growth, % of control (lower = inhibition) was determined as 74.3%.

For `CCOC(=O)Nc1ccc2c(c1)N(C(=O)CCN1CCOCC1)c1ccccc1S2`, the parasite growth, % of control (lower = inhibition) was determined as 68.2%.

The values above are taken from PubChem BioAssay (NCATS).
